Results filed as inconclusive are left out. Active and inactive are the calls of the source. Unless noted, calls follow the shape of the dose curve; as a rule, active = well fitted inhibition curve with a large enough effect; inconclusive = small, poorly fitted or top-dose-only effect; inactive = flat fitted curve, though single readings scatter.

Assay [1] is described as follows: qHTS for identification of novel therapeutic agents for treatment of microphthalmiaassociated transcription factor (MiT) renal cell carcinoma (RCC) (AID 1963991). Particulars: CellTiter-Glo, 48 h, stronger effect = lower value. Put shortly: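 Three TFE3-fusion RCC lines (UOK109, UOK124, UOK145), 500 cells/well in complete medium, were treated with MIPE 4.0 compounds for 48 hours at 37 C. Viability was by CellTiter-Glo luminescence, normalized to DMSO (100%) and empty wells (0%); curves fitted over 11 concentrations.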
On the technique in general: In qHTS, concentration-response curves come from the screen itself.

Assay [2] is described as follows: qHTS profiling for inhibitors of Plasmodium falciparum proliferation (AID 504749). Also: nearly all actives have a fitted effect of over 60% in size. Also: potency is read from the fitted curve at half-maximal effect.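 As to activity, negative = inhibition: 0% = DMSO vehicle and full inhibition = artemisinin control.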 The conditions noted are these: P. falciparum in erythrocytes, SYBR Green DNA, 72 h. Put shortly:
(§1)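 Each compound contacts P. falciparum-infected red blood cells for 72 h at 37 C; lysis buffer (Tris, EDTA, saponin, Triton X, SYBR Green I) is added and fluorescence measured next morning; values normalized to controls.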

Assay [3] has as its system 3D7. The assay is described as above. The conditions noted are these: P. falciparum in erythrocytes, SYBR Green DNA, 72 h; series mostly up to 28.7 µM. Put shortly:
as §1

For assay [4], the system named is 7G8. Described as above. The conditions noted are these: P. falciparum in erythrocytes, SYBR Green DNA, 72 h; series mostly up to 28.7 µM. Put shortly: as §1
For assay [5], the system named is AA1029. The assay is described as above. Particulars: P. falciparum in erythrocytes, SYBR Green DNA, 72 h; series mostly up to 28.7 µM. Put shortly:
as §1

The subject of assay [6] is AS120. The description is as above. Particulars: P. falciparum in erythrocytes, SYBR Green DNA, 72 h; series mostly up to 28.7 µM. Summed up:
as §1

The test system of assay [7] is ATS189. The assay is described as above. The conditions noted are these: P. falciparum in erythrocytes, SYBR Green DNA, 72 h; series mostly up to 28.7 µM. Put shortly: as §1
Assay [8] relates to ATS95. Described as above. The conditions noted are these: P. falciparum in erythrocytes, SYBR Green DNA, 72 h; series mostly up to 28.7 µM. Summed up: as §1
The subject of assay [9] is C2A. The description is as above. The conditions noted are these: P. falciparum in erythrocytes, SYBR Green DNA, 72 h; series mostly up to 28.7 µM. Put shortly: as §1
The subject of assay [10] is CP185. The description is as above. The conditions noted are these: P. falciparum in erythrocytes, SYBR Green DNA, 72 h; series mostly up to 28.7 µM. Put shortly: as §1
Assay [11] is described as follows: qHTS drug screen for cell cycle checkpoint inhibitors in PARPi-resistant BRCA-mutant ovarian cancer cell lines. (AID 1963452; calls by dose curve). Particulars: PEO1/OlaR viability, CellTiter-Glo luminescence, 96 h, stronger effect = lower value. Summed up:
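PEO1, PEO4 and PEO1/OlaR ovarian cancer cells, 600 per well, exposed 96 h at 37C to a dilution series. Viability read by CellTiter-Glo luminescence, normalized to DMSO and empty wells; activity summarized as Z-AUC.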

Where [12] appears, read: TFE3-RCC UOK109 viability, measured here: UOK109 Z-AUC.
The mark [13] stands for this setting: TFE3-RCC viability, measured here: UOK124 Z-AUC.
Where [14] appears, read: TFE3-RCC viability, measured here: UOK145 Z-AUC.
The mark [15] stands for this setting: at 28.7 µM (top of the series), parasite line A.
[16] abbreviates: at 28.7 µM (top of the series), parasite line B.
Where [17] appears, read: measured here: PEO1 parental Z-AUC.
[18] abbreviates: at 12.8 µM (top of the series), parasite line A.
Where [19] appears, read: at 12.8 µM (top of the series), parasite line B.

In the case of `N[C@@H](C(=O)N[C@@H]1C(=O)N2C(C(=O)O)=C(Cl)CS[C@H]12)c1ccccc1`, the z-score in assay [1] (setting [12]) came out at 1.18; in [1] (setting [13]) it was 0.137; in assay [1] (setting [14]), 0.843. The figures for the activity, negative = inhibition in [2] (setting [15]) and in assay [2] (setting [16]) were 10% (inactive) and -2.02% (inactive), respectively. The Potency entry in [3], in assay [4], in assay [5], in assay [6], in assay [7] and in [8] was “inactive” in each case. Also, the Potency result in assay [9] and in assay [10] was “inactive” throughout.

In the case of `CCCCCCNC(=O)n1cc(F)c(=O)[nH]c1=O`, the Z-AUC in assay [11] is 1.08 (inactive); in assay [11] (setting [17]) it was 0.601; in assay [11] (measured here: PEO4 Z-AUC) it was 0.733. For the same compound, the Potency in [3] was 4.47 µM (active); in assay [4] it was 5.01 µM (active); in assay [9], 12.6 µM (active).

As to `Cc1ccnc2c1NC(=O)c1cccnc1N2C1CC1`, the figures for the activity, negative = inhibition in assay [2] (setting [15]) and in assay [2] (setting [16]) were 0.983% (inactive) and -17.2% (inactive), respectively. Moreover, the Potency entry in [3], in assay [5], in assay [6], in [7], in assay [8] and in assay [9] was “inactive” in each case. Moreover, the Potency result in [10] was “inactive”.

For the compound `NC(=O)N1c2ccccc2CC(=O)c2ccccc21`, the z-score was 0.211 in [1] (setting [12]), 0.361 in assay [1] (setting [13]) and -0.025 in [1] (setting [14]). The activity, negative = inhibition in assay [2] (setting [15]) is -5.05% (inactive); in [2] (setting [16]), -8.83% (inactive). The Potency result in [3], in assay [4], in assay [5], in assay [6], in [7] and in assay [8] was “inactive” in each case. Further, the Potency entry in assay [9] and in [10] was “inactive” throughout.

For `CC1CC2C3CCC4=CC(=O)C=C[C@]4(C)[C@@]3(F)[C@@H](O)C[C@]2(C)[C@@]1(O)C(=O)CO` (stereo partly drawn), the z-score stood at 0.936 in [1] (setting [12]), 0.693 in assay [1] (setting [13]) and 0.527 in [1] (setting [14]).

Consider `CCN(CC)CC#CCOC(=O)C(O)(c1ccccc1)C1CCCCC1` (stereo not drawn), for which the z-score in [1] (setting [12]) stood at 0.714; in assay [1] (setting [13]), 0.353; in assay [1] (setting [14]), 0.607.

With `CN1CCN(c2c(F)cc3c(=O)c(C(=O)O)cn(CCF)c3c2F)CC1`, the z-score in assay [1] (setting [12]) was 1.29; in [1] (setting [13]), -0.24; in assay [1] (setting [14]), 0.785. Moreover, the results for the activity, negative = inhibition in assay [2] (setting [15]) and in assay [2] (setting [16]) were 1.69% (inactive) and 7.79% (inactive), respectively. Besides, the Potency entry in assay [3], in assay [4], in assay [5], in assay [6], in assay [7] and in assay [8] was “inactive” throughout. The Potency result in [9] and in assay [10] was “inactive” each time.

For the compound `CCCCOc1ccc(CC(=O)NO)cc1`, the figures for the Z-AUC in assay [11], in assay [11] (setting [17]) and in [11] (measured here: PEO4 Z-AUC) were -0.866 (inactive), -0.714 and -0.748, respectively. Further, the Potency in assay [2] (parasite line A) is 1.12 µM (active); in [3], 0.562 µM (active); in assay [4], 1.78 µM (active); in [6], 3.55 µM (active); in assay [8], 3.55 µM (active); in assay [9] it was 1.58 µM (active). Moreover, in [10], the Potency is 3.98 µM (active).

As for `CCn1cc(C(=O)O)c(=O)c2cc(F)c(N3CCNCC3)nc21`, the z-score in assay [1] (setting [12]) is 0.63; in [1] (setting [13]), -0.25; in assay [1] (setting [14]) it was 0.63. Further, the activity, negative = inhibition in assay [2] (setting [18]) was -33.7% (inactive); in [2] (setting [19]) it was -38.9% (inactive). Moreover, the Potency result in [3], in [7], in assay [8], in [9] and in assay [10] was “inactive” each time.

As for `COc1ccc(C(=O)CC(=O)c2ccc(C(C)(C)C)cc2)cc1`, the Z-AUC is 1.49 (inactive) in assay [11], 0.772 in assay [11] (setting [17]) and 1.06 in [11] (measured here: PEO4 Z-AUC). For the same compound, the activity, negative = inhibition in assay [2] (setting [15]) was 0.965% (inactive). Moreover, the Potency result in assay [3], in assay [5], in assay [6], in assay [7], in assay [8] and in [9] was “inactive” in each case. Further, the Potency result in [10] is “inactive”.

In the case of `CCOC(=O)[C@H](CCc1ccccc1)N[C@H]1CS[C@H](c2cccs2)CN(CC(=O)O)C1=O`, the Z-AUC was -0.655 (inactive) in assay [11], -0.787 in assay [11] (setting [17]) and -0.726 in [11] (measured here: PEO4 Z-AUC). Moreover, in assay [2] (setting [15]), the activity, negative = inhibition is -33.7% (inactive). For the same compound, the Potency result in assay [3], in assay [5], in assay [7], in [8], in [9] and in assay [10] was “inactive” throughout.

With `Cc1noc(NS(=O)(=O)c2ccc(N)cc2)c1C`, the results for the activity, negative = inhibition in assay [2] (setting [15]) and in [2] (setting [16]) were 13.7% (inactive) and 4.61% (inactive), respectively. In addition, the Potency result in assay [3], in [4], in [5], in [6], in assay [7] and in assay [8] was “inactive” each time. The Potency entry in [9] and in assay [10] was “inactive” each time.

In the case of `CN1CCCC(n2nc(Cc3ccc(Cl)cc3)c3ccccc3c2=O)CC1` (stereo not drawn), the figures for the activity, negative = inhibition in assay [2] (setting [15]) and in [2] (setting [16]) were -9.96% (inactive) and -11.1% (inactive), respectively. The Potency result in [3] and in assay [10] was “inactive” throughout. In [4], the Potency was 12.6 µM (active).

With `CCN1CCCC1CNC(=O)c1cc(S(N)(=O)=O)ccc1OC` (stereo not drawn), the z-score was found to be 0.447 in assay [1] (setting [12]), 0.683 in assay [1] (setting [13]) and 0.799 in assay [1] (setting [14]).

For `CCN(C)C(=O)Oc1cccc([C@H](C)N(C)C)c1`, the z-score in [1] (setting [12]) amounted to 0.893; in assay [1] (setting [13]), 0.446; in assay [1] (setting [14]), 1.29. Further, the activity, negative = inhibition in assay [2] (setting [15]) is 3.53% (inactive); in assay [2] (setting [16]), 1.69% (inactive). In addition, the Potency result in [3], in [4], in [5], in [6], in assay [7] and in assay [8] was “inactive” throughout. Besides, the Potency entry in assay [9] and in assay [10] was “inactive” in each case.

Regarding `Cc1cccc(Nc2ccncc2S(=O)(=O)NC(=O)NC(C)C)c1`, the z-score worked out at 0.581 in [1] (setting [12]), 0.17 in [1] (setting [13]) and 0.58 in assay [1] (setting [14]). Besides, the figures for the activity, negative = inhibition in [2] (setting [18]) and in [2] (setting [19]) were -0.953% (inactive) and 11.1% (inactive), respectively. Moreover, the Potency entry in assay [3], in [4], in [5], in [6], in assay [7] and in [8] was “inactive” throughout. The Potency entry in assay [9] and in assay [10] was “inactive” throughout.

`CN(C)CCc1c[nH]c2ccc(C[C@H]3COC(=O)N3)cc12`: the z-score in assay [1] (setting [12]) was 0.402; in assay [1] (setting [13]), -0.14; in assay [1] (setting [14]) it was 0.58.

As to `COc1ccccc1OCC(O)COC(N)=O` (stereo not drawn), the z-score in assay [1] (setting [12]) came to 0.0196; in assay [1] (setting [13]) it was 0.974; in [1] (setting [14]) it was 0.377.

As for `Oc1c(Cl)cc(Cl)c2cccnc12`, the Z-AUC in assay [11] was 0.201 (inactive); in [11] (setting [17]), -0.0999; in assay [11] (measured here: PEO4 Z-AUC), -0.27. For the same compound, the Potency in [2] (parasite line B) was 10 µM (active); in assay [4], 6.31 µM (active); in [6], 11.2 µM (active); in assay [7], 8.91 µM (active); in assay [8] it was 7.94 µM (active); in assay [10], 11.2 µM (active).

Regarding `COc1ccc2c(c1)c(CC(=O)OCC(=O)O)c(C)n2C(=O)c1ccc(Cl)cc1`, the figures for the z-score in [1] (setting [12]), in [1] (setting [13]) and in assay [1] (setting [14]) were 1.12, 1.19 and 0.507, respectively.

For the origin of these results see PubChem BioAssay (NCATS).
